The source of these data is PubChem BioAssay AID2227 (Johns Hopkins Ion Channel Center, 2009).

Among all 310,000 compounds or so, about 1,300 (0.42%) were called active. This is one part of a sample in which actives are shown more often than they occur.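 Rule for the calls: active = B-score of calcium response area above 5 SD of library B-scores, with initial fluorescence ratio within 5 SD of library; inactive = the rest.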

Short transient receptor potential channel 4 (Mus musculus), sequence (Q9QUQ5 whole entry, looked up): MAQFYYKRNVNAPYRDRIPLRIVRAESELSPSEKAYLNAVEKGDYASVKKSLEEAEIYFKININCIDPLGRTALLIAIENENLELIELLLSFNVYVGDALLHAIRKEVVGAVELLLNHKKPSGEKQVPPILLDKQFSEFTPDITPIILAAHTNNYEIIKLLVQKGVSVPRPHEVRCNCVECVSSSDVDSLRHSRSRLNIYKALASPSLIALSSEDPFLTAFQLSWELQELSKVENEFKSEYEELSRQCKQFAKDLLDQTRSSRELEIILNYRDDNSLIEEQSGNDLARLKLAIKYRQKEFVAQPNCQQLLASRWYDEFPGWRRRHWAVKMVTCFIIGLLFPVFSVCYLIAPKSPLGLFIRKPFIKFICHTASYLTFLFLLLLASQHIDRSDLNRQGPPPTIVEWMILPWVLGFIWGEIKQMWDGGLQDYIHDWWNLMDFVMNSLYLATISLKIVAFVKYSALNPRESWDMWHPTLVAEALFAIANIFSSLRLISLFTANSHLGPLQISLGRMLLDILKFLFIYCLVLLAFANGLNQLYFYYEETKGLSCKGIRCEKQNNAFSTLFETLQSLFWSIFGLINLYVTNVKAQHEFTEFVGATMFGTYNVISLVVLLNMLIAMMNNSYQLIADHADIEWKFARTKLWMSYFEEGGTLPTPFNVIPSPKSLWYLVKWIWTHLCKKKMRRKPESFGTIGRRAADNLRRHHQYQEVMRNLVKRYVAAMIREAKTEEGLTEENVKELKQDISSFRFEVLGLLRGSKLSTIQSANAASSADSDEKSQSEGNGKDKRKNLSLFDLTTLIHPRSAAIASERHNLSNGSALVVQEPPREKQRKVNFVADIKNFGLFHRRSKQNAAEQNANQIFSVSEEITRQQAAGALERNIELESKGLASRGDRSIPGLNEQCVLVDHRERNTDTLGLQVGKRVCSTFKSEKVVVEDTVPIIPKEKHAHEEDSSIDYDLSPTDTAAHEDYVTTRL

The experiment addresses Short transient receptor potential channel 4 (Mus musculus) (UniProt Q9QUQ5). The experiment in a line: positive allosteric modulators of TRPC4, primary screen, cell-based, mouse TRPC4beta, HEK293 mu-opioid, Fluo-4 calcium (AID 2227).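 For B-score: B-score of integrated fluorescence ratio over time as area under calcium response.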 As to conditions: DAMGO EC20, Fluo-4 Ca2+ flux, at 10 µM; hits give high values. In general terms: Calcium assays in cells follow changes in intracellular calcium, usually with a dye or a luminescent sensor.
Take `CCN1CCN(Cc2cc(OC)c3c(c2)OCO3)CC1`: the B-score was 11 (active).
For `COC(=O)C1=C(c2cc3ccccc3s2)C[C@@H]2CC[C@H]1N2C(=O)NCCO` the value was “inactive”.
As to `Cc1ccc(N(C)C(=O)Oc2cccc3ccc(C)nc23)cc1`, the B-score result was “inactive”.
Consider `CC(=NCc1ccc2c(c1)OCO2)c1c(O)[nH]c(=O)[nH]c1=O`, for which the B-score result was “inactive”.
`CNC(=O)O/N=C(\N)Cc1csc2ccccc12`: the B-score entry is “inactive”.
For `COc1ccccc1C1=NCc2nnc(CSC)n2-c2ccc(Cl)cc21` the value was “inactive”; for `Cc1ccc2c(c1)=C/C(=C\c1c(O)[nH]c(=O)[nH]c1=O)C(=O)N=2`, “inactive”.
For `O=C(Cn1c(=O)n(CC2CS2)c2ccccc21)N1CCCCC1` (stereo not given) the value was “inactive”.
As for `Cc1cc2ccccn2c1C(C[N+](=O)[O-])c1c(F)cccc1Cl` (stereo not given), the B-score result is “inactive”.
`COC(=O)C(O)(c1ccc(NC(=O)c2ccco2)c(OC)c1)C(F)(F)F` (stereo not given): the B-score is 12 (active).
In the case of `O=C(Cc1ccccc1[N+](=O)[O-])N1CCN(Cc2ccc3c(c2)OCO3)CC1` it was “inactive”; in that of `O=c1c2ccccc2nc(-c2ccccc2)n1-c1ccccn1`, “inactive”.
In the case of `CN(C)C(=O)Oc1ccc2c(c1)O/C(=C\c1ccccc1)C2=O` it was “inactive”; in that of `O=c1c2ccccc2nc(-c2ccco2)n1-c1ccc(Br)cn1`, “inactive”; in that of `CCOC(=O)C(O)(c1ccc(N)c(OC)c1)C(F)(F)F` (stereo not given), “inactive”.
In the case of `CCN1CC2C3CCC(C)(O3)C2C1` (stereo not given) it was 15 (active).
Take `Fc1ccc(N2CCN(Cc3ccc4c(c3)OCO4)CC2)cc1`: the B-score entry was “inactive”.
For `Cc1ccc(-c2nc3ccccc3c(=O)n2-c2ccc(Br)cn2)cc1` the value was 12 (active); for `CCOC(=O)C(O)(c1ccc(NC(=O)c2ccco2)c(OC)c1)C(F)(F)F` (stereo not given), “inactive”; for `O=c1[nH]c(=S)n(C2CC2)c(O)c1/C=N/N1CCOCC1`, “inactive”.
